Bioassay records as filed in PubChem.
Most compounds without a hit are left out; they make up all but 7.9% or so of the library.
KB-V1 MDR tox – kills drug-selected multidrug resistant KB-V1 cells; KB-V1 MDR cells viability, CellTiter-Glo, 72 h; Potency, µM (series often up to 46.1 µM), usual class: cytotoxic; AID 1347076; actives 3.4% (n = 400,000); note: nearly all actives have a fitted effect of over 60% in size
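Cells of the MDR subline KB-V1 are plated, dosed with compound at multiple concentrations, and incubated 72 h at 37 degrees C; CellTiter-Glo is then added and luminescence read after 10 min.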
SW480 rerep – induces DNA re-replication in SW480 colon adenocarcinoma cells. AID 624297. actives 1.8% (n = 340,000). SW480 DNA re-replication, Hoechst DNA content imaging, 48 h. Potency, µM (highest dose often 46.1 µM), hits mostly activators; note: nearly all actives have a fitted effect of over 55% in size
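Per well, 250 cells were exposed to pinned compound for 48 hr. Nuclear DNA was visualised with Hoechst (40 min, 37 C) and total object intensity recorded by fluorescence scanning.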
MCF10A rerep – induces DNA re-replication in MCF 10a normal breast cells. MCF 10A DNA re-replication, Hoechst nuclear intensity, 48 h. Potency, µM (series often up to 46.1 µM), most hits filed as activators. actives 2.9% (n = 350,000). AID 624296; note: nearly all actives have a fitted effect of over 50% in size
KB-3-1 cytotox – kills parental KB-3-1 adenocarcinoma cells | KB-3-1 viability, CellTiter-Glo ATP luminescence, 72 h | Potency, µM (highest dose often 46.1 µM), usual class: cytotoxic | actives 1.4% (n = 400,000) | AID 1347075; note: nearly all actives have a fitted effect of over 60% in size
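Cytotoxicity in the drug-sensitive parental line KB-3-1 was scored as loss of CellTiter-Glo luminescence following 72 h incubation with compound. Values come from curve fitting of normalized concentration-response data.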
HT1080NT lethal – kills 2HG-producing HT-1080-NT fibrosarcoma cells; HT-1080-NT fibrosarcoma viability, CellTiter-Glo ATP luminescence, 48 h; Potency, µM (series often up to 46.1 µM), actives largely listed as cytotoxic; actives 1.6% (n = 360,000);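 note: NT is the 2HG producing partner of a matched IDH1 knockdown line; nearly all actives have a fitted effect of over 55% in size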
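750 cells/well, RPMI + 5% FBS; 2 h settle, compound pin-transfer, 48 h at 37 degrees C. CellTiter-Glo 10 min RT, luminescence. Normalized to DMSO and media-only wells.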
HT1080 IDH1KD tx – toxicity to HT-1080 IDH1 knockdown cells (counter line); HT-1080 IDH1 knockdown viability, ATP luminescence, 48 h; Potency, µM (titrated, usually from 46.1 µM), usual class: cytotoxic; actives 2% (n = 360,000); AID 686971
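Knockdown cells (IDH1KD HT-1080) received compounds 2 h after plating at 750 cells/well and were kept 48 h at 37 °C in 5% FBS RPMI. A CellTiter-Glo luminescence read gave % activity for curve fitting.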
Of the large screens only hits and unclear results are named; the others gave an inactive call. Calls come from the whole dose curve; as a rule, active = well fitted curve in the direction sought with a large enough effect; inconclusive = small, poorly fitted or top-dose-only effect, or another doubt; inactive = no such curve, though single readings can be large; an effect the other way counts as inactive or inconclusive.

CN(C)S(=O)(=O)c1cccc(NC(=O)c2ccc(OC(F)(F)F)cc2)c1	KB-V1 MDR tox 2.6µM, KB-3-1 cytotox inconclusive
CC(C)[C@H](N)c1cn([C@@H](CO)C(=O)N2CCNCC2)nn1	KB-V1 MDR tox inconclusive
COc1cc(CNc2nc(C)c([N+](=O)[O-])c(C)c2C#N)cc(OC)c1	KB-V1 MDR tox 7.3µM, KB-3-1 cytotox inconclusive
S=C(NCc1cccs1)Nc1ccccc1Cl	KB-V1 MDR tox 26µM
Cc1[nH][nH]c(=O)c1C(c1ccc(-c2cccc(Cl)c2)o1)c1c(C)[nH][nH]c1=O	MCF10A rerep 18.4µM, HT1080NT lethal inconclusive
CC1(C)CC2CC(C)(CN2S(=O)(=O)c2ccc(C(=O)Nc3ccc(Cl)c(S(=O)(=O)N4CCOCC4)c3)cc2)C1 (stereo not given)	KB-V1 MDR tox 2.91µM, KB-3-1 cytotox 2.91µM
Cc1ccc2[nH]c(C)cc(=S)c2c1	KB-V1 MDR tox inconclusive, SW480 rerep 21µM, MCF10A rerep 23µM, KB-3-1 cytotox inconclusive, HT1080NT lethal inconclusive, HT1080 IDH1KD tx 23µM
Cc1nnn(C23CC4CC(CC(CC(=O)Nc5ccc(C)c(Cl)c5)(C4)C2)C3)n1	KB-V1 MDR tox 7.31µM
Cc1cc(Oc2ccc(=O)n(C)n2)nc(Oc2ccc(=O)n(C)n2)n1	none
Cc1cccc(N(C(=O)C(F)(F)F)C(C(=O)NC2CCCCC2)c2cccs2)c1 (stereo not given)	SW480 rerep inconclusive, MCF10A rerep inconclusive
COc1cccc2c(=O)n(CC(=O)Nc3ccccc3)ccc12	none
CC1CCN(CCn2c(=S)[nH]c3ccccc3c2=O)CC1	KB-V1 MDR tox inconclusive
COC(=O)c1c(-c2ccc(N(C)C)cc2)sc2ccc(OC)cc12	SW480 rerep 14.6µM, MCF10A rerep inconclusive, HT1080NT lethal inconclusive
O=C(c1cc(=O)[nH]c2ccccc12)N1CCN(c2cccc(C(F)(F)F)c2)CC1	none
O=C(c1ccc2ccccc2c1)N1CCN(c2ccccc2)CC1	none
CC(C)CC(=O)NC(Nc1ccc([N+](=O)[O-])cc1)C(Cl)(Cl)Cl (stereo not given)	KB-V1 MDR tox 18µM, KB-3-1 cytotox inconclusive, HT1080NT lethal inconclusive
O=C(NC1CCCCCC1)c1c2c(nc3ccccc13)CCN(Cc1ccccc1)C2	MCF10A rerep inconclusive
Nc1nc(Br)c2c(F)cccc2c1-c1ccc(Cl)cc1	SW480 rerep 21µM, MCF10A rerep 7.3µM, HT1080 IDH1KD tx inconclusive
COC(=O)c1c(NC(=O)c2nn(C)cc2Cl)sc2c1CCCC2	KB-V1 MDR tox 5.8µM
COc1ccc(NC(=O)CN2C(=O)CC(c3ccco3)Sc3ccccc32)cc1OC (stereo not given)	KB-V1 MDR tox 18.4µM (no result: SW480 rerep, MCF10A rerep, HT1080NT lethal, HT1080 IDH1KD tx)
O=C(N/N=C/c1cccc(Br)c1)c1ccc(Br)cc1	none
O=C(C1CCCN1S(=O)(=O)c1ccc(Cl)c(Cl)c1)N1CCOCC1 (stereo not given)	none
CCOc1cc2c3c(c1)C1(OCCO1)C(=O)N3C(C)(C)CC2C (stereo not given)	none
CN(C)S(=O)(=O)c1cccc(NC(=S)N/N=C/C(c2ccccc2)c2ccccc2)c1	KB-V1 MDR tox 20.6µM
O=C1/C(=C\c2ccccn2)SC(=S)N1Nc1ncc(C(F)(F)F)cc1Cl	KB-3-1 cytotox inconclusive
O=C(Nc1cccc(F)c1)C1CCN(C(=O)NCc2ccccc2)CC1	none
CCOC(=O)c1ccccc1NC(=O)C1CC(=O)N(C2CCCCC2)C1 (stereo not given)	none
O=C(CCl)N1c2ccccc2Oc2ccc3ccccc3c21	KB-V1 MDR tox inconclusive, SW480 rerep 5.8µM, MCF10A rerep 18.4µM, HT1080NT lethal inconclusive, HT1080 IDH1KD tx 16.4µM
CC(C)OCCCNC(=S)Nc1ccc2nc3n(c(=O)c2c1)CCCCC3	none
